Experimental data published in PMC8384837, “Expanding the binding specificity for RNA recognition by a PUF domain”.
Positions count from the first letter of the chain named.

Legend:
Experiment in all cases: yeast three-hybrid, YBZ-1, SC-Leu-His + 0.5 mM 3-AT, 4 days
Conditions in all cases: tags: N-Gal4 AD-HA kept; label: inside an RPR1-promoter hybrid RNA with tandem MS2 sites; ssRNA
PUM1 PUF domain R6-VYH = target: T1, PUM1 PUF domain R6-VYH (Homo sapiens, UniProt Q14671 828-1176, N1043V;Q1047H)
T1 sequence: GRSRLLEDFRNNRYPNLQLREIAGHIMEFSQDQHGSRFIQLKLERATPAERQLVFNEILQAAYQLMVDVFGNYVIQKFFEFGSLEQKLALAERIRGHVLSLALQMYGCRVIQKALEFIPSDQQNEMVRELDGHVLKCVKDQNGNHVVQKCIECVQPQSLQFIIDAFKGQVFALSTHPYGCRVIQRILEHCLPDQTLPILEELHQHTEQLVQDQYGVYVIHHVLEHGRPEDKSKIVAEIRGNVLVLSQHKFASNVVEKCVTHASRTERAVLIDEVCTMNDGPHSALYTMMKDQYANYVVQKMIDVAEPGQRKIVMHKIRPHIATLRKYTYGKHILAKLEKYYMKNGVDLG
Method in brief: (§1)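 Pumilio-1 PUF domain libraries, randomized at the three base-contacting residues of each repeat, were co-expressed with matching RNA elements from a centromeric plasmid in strain YBZ-1, which carries a LexA–MS2 coat fusion and a HIS3 reporter. Transformants grew for four days on SC-Leu (input) or on SC-Leu-His + 0.5 mM 3-AT (selection), and the repeat regions were PCR-amplified and Illumina-sequenced. The interaction score is the log change in variant frequency from input to selection. That logarithm is base 2, with a pseudocount of 1 where a variant was absent.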

PUM1 PUF domain R3-LYR = PUM1 PUF domain R3-LYR (Homo sapiens, UniProt Q14671 828-1176, C935L;R936Y;Q939R)
Method in brief: as §1

PUM1 PUF domain R3-VWD = PUM1 PUF domain R3-VWD (Homo sapiens, UniProt Q14671 828-1176, C935V;R936W;Q939D)
Method in brief: as §1

PUM1 PUF domain R5-PRK = PUM1 PUF domain R5-PRK (Homo sapiens, UniProt Q14671 828-1176, C1007P;Q1011K)
Sequence of PUM1 PUF domain R5-PRK (Q14671 828-1176 C1007P/Q1011K): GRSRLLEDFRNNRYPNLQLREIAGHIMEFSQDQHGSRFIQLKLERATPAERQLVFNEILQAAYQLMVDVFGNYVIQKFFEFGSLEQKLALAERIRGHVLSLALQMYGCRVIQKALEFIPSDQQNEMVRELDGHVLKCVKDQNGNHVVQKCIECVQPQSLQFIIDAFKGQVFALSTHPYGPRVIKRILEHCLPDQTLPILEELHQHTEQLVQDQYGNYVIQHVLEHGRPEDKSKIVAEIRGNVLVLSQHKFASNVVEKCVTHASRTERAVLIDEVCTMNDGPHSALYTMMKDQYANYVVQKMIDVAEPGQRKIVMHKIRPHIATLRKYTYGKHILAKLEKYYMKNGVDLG
Method in brief: as §1

PUM1 PUF domain R5-RFI = PUM1 PUF domain R5-RFI (Homo sapiens, UniProt Q14671 828-1176, C1007R;R1008F;Q1011I)
Method in brief: as §1

PUM1 PUF domain R1-RGN = PUM1 PUF domain R1-RGN (Homo sapiens, UniProt Q14671 828-1176, S863R;R864G;Q867N)
Method in brief: as §1

PUM1 PUF domain R2-AWH = PUM1 PUF domain R2-AWH (Homo sapiens, UniProt Q14671 828-1176, N899A;Y900W;Q903H)
Method in brief: as §1

PUM1 PUF domain R2-LFA = PUM1 PUF domain R2-LFA (Homo sapiens, UniProt Q14671 828-1176, N899L;Y900F;Q903A)
Method in brief: as §1

PUM1 PUF domain R7-DYV = PUM1 PUF domain R7-DYV (Homo sapiens, UniProt Q14671 828-1176, S1079D;N1080Y;E1083V)
Method in brief: as §1

PUM1 PUF domain R8-KRV = PUM1 PUF domain R8-KRV (Homo sapiens, UniProt Q14671 828-1176, N1122K;Y1123R;Q1126V)
Method in brief: as §1

PUM1 PUF domain R8-RYC = PUM1 PUF domain R8-RYC (Homo sapiens, UniProt Q14671 828-1176, N1122R;Q1126C)
Method in brief: as §1

PUM1 PUF domain R8-LYI = PUM1 PUF domain R8-LYI (Homo sapiens, UniProt Q14671 828-1176, N1122L;Q1126I)
Method in brief: as §1

PUM1 PUF domain R8-GFK = PUM1 PUF domain R8-GFK (Homo sapiens, UniProt Q14671 828-1176, N1122G;Y1123F;Q1126K)
Method in brief: as §1

PUM1 PUF domain R4-VMC = PUM1 PUF domain R4-VMC (Homo sapiens, UniProt Q14671 828-1176, N971V;H972M;Q975C)
Method in brief: as §1

PUM1 PUF domain R4-VNV = PUM1 PUF domain R4-VNV (Homo sapiens, UniProt Q14671 828-1176, N971V;H972N;Q975V)
Method in brief: as §1

PUM1 PUF domain R8-RFK = PUM1 PUF domain R8-RFK (Homo sapiens, UniProt Q14671 828-1176, N1122R;Y1123F;Q1126K)
Method in brief: as §1

PUM1 PUF domain R6-HFV = target: T2, PUM1 PUF domain R6-HFV (Homo sapiens, UniProt Q14671 828-1176, N1043H;Y1044F;Q1047V)
T2 sequence: T1 sequence with V216H, Y217F, H220V
Method in brief: as §1

PUM1 PUF domain R5-KMV = PUM1 PUF domain R5-KMV (Homo sapiens, UniProt Q14671 828-1176, C1007K;R1008M;Q1011V)
Method in brief: as §1

PUM1 PUF domain R1-WKR = PUM1 PUF domain R1-WKR (Homo sapiens, UniProt Q14671 828-1176, S863W;R864K;Q867R)
Method in brief: as §1

PUM1 PUF domain R1-KAV = PUM1 PUF domain R1-KAV (Homo sapiens, UniProt Q14671 828-1176, S863K;R864A;Q867V)
Method in brief: as §1

GGCUAGAACUAGUGGAUCCCCCGGCGCCCGGCGGCUCGAGCCCGGGUAAGUGAAAAUAGUCUGCAUGCCGCCGGGCGCCAUGCCUGCAGGUCGACUCUAGAAAACAUG
binding signal (PUM1 PUF domain R6-VYH): 5.62 log2 enrichment (interaction score)

GGCUAGAACUAGUGGAUCCCCCGGCGCCCGGCGGCUCGAGCCCGGGUAAGUGUAAGUAGUCUGCAUGCCGCCGGGCGCCAUGCCUGCAGGUCGACUCUAGAAAACAUG
binding signal (PUM1 PUF domain R3-LYR): 5.31 log2 enrichment (interaction score) | binding signal (PUM1 PUF domain R3-VWD): 1.13 log2 enrichment (interaction score)

GGCUAGAACUAGUGGAUCCCCCGGCGCCCGGCGGCUCGAGCCCGGGUAAGUGUGAAUAGUCUGCAUGCCGCCGGGCGCCAUGCCUGCAGGUCGACUCUAGAAAACAUG
binding signal (PUM1 PUF domain R5-PRK): 3.87 log2 enrichment (interaction score) | binding signal (PUM1 PUF domain R5-RFI): 3.33 log2 enrichment (interaction score)

GGCUAGAACUAGUGGAUCCCCCGGCGCCCGGCGGCUCGAGCCCGGGUAAGUGUAAAUGGUCUGCAUGCCGCCGGGCGCCAUGCCUGCAGGUCGACUCUAGAAAACAUG
binding signal (PUM1 PUF domain R1-RGN): 0.76 log2 enrichment (interaction score)

GGCUAGAACUAGUGGAUCCCCCGGCGCCCGGCGGCUCGAGCCCGGGUAAGUGUAAAAAGUCUGCAUGCCGCCGGGCGCCAUGCCUGCAGGUCGACUCUAGAAAACAUG
binding signal (PUM1 PUF domain R2-AWH): 2.3 log2 enrichment (interaction score) | binding signal (PUM1 PUF domain R2-LFA): 3.68 log2 enrichment (interaction score)

GGCUAGAACUAGUGGAUCCCCCGGCGCCCGGCGGCUCGAGCCCGGGUAAGUUUAAAUAGUCUGCAUGCCGCCGGGCGCCAUGCCUGCAGGUCGACUCUAGAAAACAUG
binding signal (PUM1 PUF domain R7-DYV): 6 log2 enrichment (interaction score)

GGCUAGAACUAGUGGAUCCCCCGGCGCCCGGCGGCUCGAGCCCGGGUAAGUGUAAUUAGUCUGCAUGCCGCCGGGCGCCAUGCCUGCAGGUCGACUCUAGAAAACAUG
binding signal (PUM1 PUF domain R3-LYR): 4.25 log2 enrichment (interaction score)

GGCUAGAACUAGUGGAUCCCCCGGCGCCCGGCGGCUCGAGCCCGGGUAAGCGUAAAUAGUCUGCAUGCCGCCGGGCGCCAUGCCUGCAGGUCGACUCUAGAAAACAUG
binding signal (PUM1 PUF domain R8-KRV): 3.19 log2 enrichment (interaction score) | binding signal (PUM1 PUF domain R8-RYC): 5.8 log2 enrichment (interaction score) | binding signal (PUM1 PUF domain R8-LYI): 2.78 log2 enrichment (interaction score) | binding signal (PUM1 PUF domain R8-GFK): 3.45 log2 enrichment (interaction score)

GGCUAGAACUAGUGGAUCCCCCGGCGCCCGGCGGCUCGAGCCCGGGUAAGUGUACAUAGUCUGCAUGCCGCCGGGCGCCAUGCCUGCAGGUCGACUCUAGAAAACAUG
binding signal (PUM1 PUF domain R4-VMC): 2.94 log2 enrichment (interaction score) | binding signal (PUM1 PUF domain R4-VNV): 2.33 log2 enrichment (interaction score)

GGCUAGAACUAGUGGAUCCCCCGGCGCCCGGCGGCUCGAGCCCGGGUAAGUGUAAAUAGUCUGCAUGCCGCCGGGCGCCAUGCCUGCAGGUCGACUCUAGAAAACAUG
binding signal (PUM1 PUF domain R3-LYR): 4.29 log2 enrichment (interaction score) | binding signal (PUM1 PUF domain R8-KRV): 2.09 log2 enrichment (interaction score) | binding signal (PUM1 PUF domain R8-RFK): 6.27 log2 enrichment (interaction score) | binding signal (PUM1 PUF domain R8-RYC): 5.15 log2 enrichment (interaction score) | binding signal (PUM1 PUF domain R8-LYI): 1.1 log2 enrichment (interaction score) | binding signal (PUM1 PUF domain R5-PRK): 2.27 log2 enrichment (interaction score) | binding signal (PUM1 PUF domain R3-VWD): 5.84 log2 enrichment (interaction score) | binding signal (PUM1 PUF domain R6-HFV): 2.51 log2 enrichment (interaction score) | binding signal (PUM1 PUF domain R5-RFI): 3.37 log2 enrichment (interaction score) | binding signal (PUM1 PUF domain R4-VMC): 2.72 log2 enrichment (interaction score)

GGCUAGAACUAGUGGAUCCCCCGGCGCCCGGCGGCUCGAGCCCGGGUAAGUGUCAAUAGUCUGCAUGCCGCCGGGCGCCAUGCCUGCAGGUCGACUCUAGAAAACAUG
binding signal (PUM1 PUF domain R5-KMV): 3.71 log2 enrichment (interaction score) | binding signal (PUM1 PUF domain R5-PRK): 2.13 log2 enrichment (interaction score)

GGCUAGAACUAGUGGAUCCCCCGGCGCCCGGCGGCUCGAGCCCGGGUAAGUGUUAAUAGUCUGCAUGCCGCCGGGCGCCAUGCCUGCAGGUCGACUCUAGAAAACAUG
binding signal (PUM1 PUF domain R5-PRK): 4.06 log2 enrichment (interaction score)

GGCUAGAACUAGUGGAUCCCCCGGCGCCCGGCGGCUCGAGCCCGGGUAAGUGUAAAUUGUCUGCAUGCCGCCGGGCGCCAUGCCUGCAGGUCGACUCUAGAAAACAUG
binding signal (PUM1 PUF domain R1-WKR): 3.54 log2 enrichment (interaction score) | binding signal (PUM1 PUF domain R1-RGN): 2.37 log2 enrichment (interaction score) | binding signal (PUM1 PUF domain R1-KAV): 2.36 log2 enrichment (interaction score)

GGCUAGAACUAGUGGAUCCCCCGGCGCCCGGCGGCUCGAGCCCGGGUAAGUGUAAAUCGUCUGCAUGCCGCCGGGCGCCAUGCCUGCAGGUCGACUCUAGAAAACAUG
binding signal (PUM1 PUF domain R1-WKR): 1.59 log2 enrichment (interaction score) | binding signal (PUM1 PUF domain R1-RGN): 1.85 log2 enrichment (interaction score)
